Consider one sequence from PMC7862700, “An all-to-all approach to the identification of sequence-specific readers for epigenetic DNA modifications on cytosine”.

What all share (assay): DAPPL (digital affinity profiling via proximity ligation, sequencing); 10 mM Tris-HCl pH 7.5, 50 mM NaCl, 1 mM DTT, 4% glycerol, room temperature, 30 min; GST-TFs on glutathione beads, 16-mer random dsDNA library, 0.1% formaldehyde crosslink after washing; high values mean tight binding
Experiment [1] has as its target T1, FEV (Homo sapiens, UniProt Q99581 1-238).
T1 sequence: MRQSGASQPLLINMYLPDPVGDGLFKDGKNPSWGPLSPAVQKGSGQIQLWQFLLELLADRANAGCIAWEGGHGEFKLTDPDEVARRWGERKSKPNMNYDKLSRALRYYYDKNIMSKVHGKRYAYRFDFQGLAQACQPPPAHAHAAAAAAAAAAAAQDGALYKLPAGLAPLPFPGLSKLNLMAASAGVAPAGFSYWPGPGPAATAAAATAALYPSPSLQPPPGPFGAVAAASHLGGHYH
Particulars: protein: recombinant; tags: N-terminal GST; dsDNA, one strand shown. A digest of the protocol: (§1)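 Pools were built from human transcription factors expressed in yeast as GST fusions, captured on glutathione beads and DNA-barcoded, along with a tag-only sample. Incubation with 200 nmole of a 16-mer random double-stranded DNA library lasted 30 min at room temperature in Tris/NaCl/DTT/glycerol buffer, and was followed by washing, 0.1% formaldehyde crosslinking, proximity ligation, PCR amplification and Illumina NextSeq500 sequencing. Binding signal is the quotient of each hexamer's read frequency for a factor and its frequency for the tag-only sample.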

In experiment [2] the target is ETV5 (Homo sapiens, UniProt P41161 1-510). The note with it: protein: recombinant; tags: N-terminal GST; dsDNA, one strand shown. A digest of the protocol: as §1
Experiment [3] has as its target HSF1 (Homo sapiens, UniProt Q00613 1-529). The note with it: protein: recombinant; tags: N-terminal GST; chain copies: 3; dsDNA, one strand shown. Summed up: as §1
Experiment [4] has as its target T2, SPIC (Homo sapiens, UniProt Q8N5J4 1-248).
T2 sequence: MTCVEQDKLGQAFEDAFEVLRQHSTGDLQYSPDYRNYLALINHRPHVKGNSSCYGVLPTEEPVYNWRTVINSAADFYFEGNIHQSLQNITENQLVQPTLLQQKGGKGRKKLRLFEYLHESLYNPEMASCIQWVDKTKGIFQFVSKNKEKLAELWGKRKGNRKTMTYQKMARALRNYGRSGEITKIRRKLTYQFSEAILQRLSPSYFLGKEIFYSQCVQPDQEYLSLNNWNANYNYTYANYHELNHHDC
Particulars: protein: recombinant; tags: N-terminal GST; dsDNA, one strand shown. Summed up:
as §1

Experiment [5] deals with ELF4 (Homo sapiens, UniProt Q99607 1-663). The note with it: protein: recombinant; tags: N-terminal GST; dsDNA, one strand shown. Summed up: as §1
Experiment [6] has as its target T3, ELK4 (Homo sapiens, UniProt P28324-2 1-405).
T3 sequence: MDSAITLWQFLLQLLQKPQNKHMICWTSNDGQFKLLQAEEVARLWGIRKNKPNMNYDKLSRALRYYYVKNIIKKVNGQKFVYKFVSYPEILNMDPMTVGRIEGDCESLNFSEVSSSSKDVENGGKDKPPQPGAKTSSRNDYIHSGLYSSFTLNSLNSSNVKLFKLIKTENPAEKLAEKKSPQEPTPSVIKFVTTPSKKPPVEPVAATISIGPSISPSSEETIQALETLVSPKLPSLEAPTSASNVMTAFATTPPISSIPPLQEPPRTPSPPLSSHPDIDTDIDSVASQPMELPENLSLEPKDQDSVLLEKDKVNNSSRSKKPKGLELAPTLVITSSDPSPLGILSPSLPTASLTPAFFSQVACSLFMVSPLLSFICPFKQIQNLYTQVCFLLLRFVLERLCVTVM
Particulars: protein: recombinant; tags: N-terminal GST; dsDNA, one strand shown. A digest of the protocol: as §1

The target in experiment [7] is T4, ETV2 (Homo sapiens, UniProt O00321 1-342).
T4 sequence: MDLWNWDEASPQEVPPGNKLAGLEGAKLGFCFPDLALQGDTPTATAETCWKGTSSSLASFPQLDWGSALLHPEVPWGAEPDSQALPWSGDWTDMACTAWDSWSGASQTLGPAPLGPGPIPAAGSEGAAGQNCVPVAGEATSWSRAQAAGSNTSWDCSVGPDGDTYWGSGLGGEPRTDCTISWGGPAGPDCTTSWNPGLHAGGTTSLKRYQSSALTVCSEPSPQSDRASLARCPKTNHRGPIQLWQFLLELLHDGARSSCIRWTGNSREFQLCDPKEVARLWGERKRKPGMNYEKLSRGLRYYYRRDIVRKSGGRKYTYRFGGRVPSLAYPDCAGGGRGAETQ
Particulars: protein: recombinant; tags: N-terminal GST; dsDNA, one strand shown. A digest of the protocol:
as §1

For experiment [8], the target named is T5, ELF3 (Homo sapiens, UniProt P78545 1-371).
T5 sequence: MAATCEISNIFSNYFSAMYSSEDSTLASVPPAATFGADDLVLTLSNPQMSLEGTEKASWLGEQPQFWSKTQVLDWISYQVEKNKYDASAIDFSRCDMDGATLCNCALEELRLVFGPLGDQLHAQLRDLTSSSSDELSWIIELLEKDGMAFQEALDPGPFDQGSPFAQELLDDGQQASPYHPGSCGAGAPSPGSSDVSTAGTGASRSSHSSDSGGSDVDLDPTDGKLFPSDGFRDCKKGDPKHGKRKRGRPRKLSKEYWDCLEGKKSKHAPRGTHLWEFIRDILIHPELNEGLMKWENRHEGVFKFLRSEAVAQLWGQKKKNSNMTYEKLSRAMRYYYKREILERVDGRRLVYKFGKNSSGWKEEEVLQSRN
The note with it: protein: recombinant; tags: N-terminal GST; dsDNA, one strand shown. A digest of the protocol:
as §1

The target in experiment [9] is CRX (Homo sapiens, UniProt O43186 1-299). The note with it: protein: recombinant; tags: N-terminal GST; dsDNA, one strand shown. A digest of the protocol:
as §1

The target of experiment [10] is ETV1 (Homo sapiens, UniProt P50549 1-477). Particulars: protein: recombinant; tags: N-terminal GST; dsDNA, one strand shown. Summed up: as §1
Experiment [11] addresses T6, ERF (Homo sapiens, UniProt P50548 1-548).
T6 sequence: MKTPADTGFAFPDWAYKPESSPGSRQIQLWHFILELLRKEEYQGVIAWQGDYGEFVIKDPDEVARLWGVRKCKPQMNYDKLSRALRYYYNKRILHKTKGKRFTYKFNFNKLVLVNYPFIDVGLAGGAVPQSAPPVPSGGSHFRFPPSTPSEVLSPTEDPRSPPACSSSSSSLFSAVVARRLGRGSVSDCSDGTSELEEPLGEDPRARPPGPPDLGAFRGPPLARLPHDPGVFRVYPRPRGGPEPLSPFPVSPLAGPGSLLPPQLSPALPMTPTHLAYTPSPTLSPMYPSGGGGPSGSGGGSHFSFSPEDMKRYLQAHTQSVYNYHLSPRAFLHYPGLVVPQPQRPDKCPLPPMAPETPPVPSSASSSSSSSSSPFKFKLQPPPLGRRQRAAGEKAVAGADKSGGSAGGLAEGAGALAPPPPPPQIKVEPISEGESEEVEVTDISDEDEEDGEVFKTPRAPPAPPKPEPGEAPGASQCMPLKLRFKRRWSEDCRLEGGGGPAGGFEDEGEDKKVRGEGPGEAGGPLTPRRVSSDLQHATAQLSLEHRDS
Particulars: protein: recombinant; tags: N-terminal GST; dsDNA, one strand shown. Summed up:
as §1

In experiment [12] the target is T7, ETV3L (Homo sapiens, UniProt Q6ZN32 1-361).
T7 sequence: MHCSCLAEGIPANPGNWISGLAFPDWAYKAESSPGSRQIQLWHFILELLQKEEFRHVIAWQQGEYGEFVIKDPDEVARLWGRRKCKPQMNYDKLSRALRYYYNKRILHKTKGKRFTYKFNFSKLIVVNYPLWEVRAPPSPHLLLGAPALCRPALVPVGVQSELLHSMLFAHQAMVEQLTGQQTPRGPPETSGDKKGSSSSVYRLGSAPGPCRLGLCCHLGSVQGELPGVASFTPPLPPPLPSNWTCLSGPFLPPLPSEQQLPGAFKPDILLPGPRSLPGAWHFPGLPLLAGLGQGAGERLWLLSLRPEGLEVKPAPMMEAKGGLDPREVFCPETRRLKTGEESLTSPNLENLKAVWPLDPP
The note with it: protein: recombinant; tags: N-terminal GST; dsDNA, one strand shown. A digest of the protocol:
as §1

Experiment [13] has as its target T8, ETS2 (Homo sapiens, UniProt P15036 1-469).
T8 sequence: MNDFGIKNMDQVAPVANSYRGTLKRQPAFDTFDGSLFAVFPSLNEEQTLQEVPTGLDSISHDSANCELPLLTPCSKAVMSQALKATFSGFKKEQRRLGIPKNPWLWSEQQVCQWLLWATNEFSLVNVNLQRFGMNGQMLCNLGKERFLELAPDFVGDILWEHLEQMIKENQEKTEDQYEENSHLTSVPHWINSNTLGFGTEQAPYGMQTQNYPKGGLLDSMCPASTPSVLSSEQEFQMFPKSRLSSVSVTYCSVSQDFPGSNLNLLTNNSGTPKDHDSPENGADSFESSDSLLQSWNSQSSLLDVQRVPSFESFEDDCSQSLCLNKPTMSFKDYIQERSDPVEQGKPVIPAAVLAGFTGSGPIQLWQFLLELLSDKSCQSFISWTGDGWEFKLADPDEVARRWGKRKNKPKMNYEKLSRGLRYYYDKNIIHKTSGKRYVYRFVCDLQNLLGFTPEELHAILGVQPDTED
The note with it: protein: recombinant; tags: N-terminal GST; dsDNA, one strand shown. Summed up:
as §1

Experiment [14] addresses T9, SPDEF (Homo sapiens, UniProt O95238 1-335).
T9 sequence: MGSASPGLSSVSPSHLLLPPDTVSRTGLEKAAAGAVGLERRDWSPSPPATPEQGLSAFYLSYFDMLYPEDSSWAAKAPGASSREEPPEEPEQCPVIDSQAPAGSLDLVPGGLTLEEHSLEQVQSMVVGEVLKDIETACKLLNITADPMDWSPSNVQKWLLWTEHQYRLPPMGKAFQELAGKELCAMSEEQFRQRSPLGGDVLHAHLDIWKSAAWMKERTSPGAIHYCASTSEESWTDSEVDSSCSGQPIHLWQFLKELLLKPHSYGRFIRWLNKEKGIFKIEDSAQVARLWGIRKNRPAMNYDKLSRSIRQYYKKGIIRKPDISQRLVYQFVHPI
Particulars: protein: recombinant; tags: N-terminal GST; dsDNA, one strand shown. Summed up:
as §1

Experiment [15] addresses T10, ETV7 (Homo sapiens, UniProt Q9Y603 1-341).
T10 sequence: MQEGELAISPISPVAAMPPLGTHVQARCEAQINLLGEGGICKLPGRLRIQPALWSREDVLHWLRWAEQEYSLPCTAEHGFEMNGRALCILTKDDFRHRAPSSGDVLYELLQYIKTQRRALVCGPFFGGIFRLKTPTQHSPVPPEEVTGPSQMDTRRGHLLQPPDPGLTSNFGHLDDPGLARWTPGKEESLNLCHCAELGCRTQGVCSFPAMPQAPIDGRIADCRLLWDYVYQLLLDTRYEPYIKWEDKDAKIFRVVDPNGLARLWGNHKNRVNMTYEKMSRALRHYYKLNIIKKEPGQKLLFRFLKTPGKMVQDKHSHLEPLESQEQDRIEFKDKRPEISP
The note with it: protein: recombinant; tags: N-terminal GST; dsDNA, one strand shown. A digest of the protocol: as §1

Experiment [16] has as its target T11, ELF5 (Homo sapiens, UniProt Q9UKW6-2 1-255).
T11 sequence: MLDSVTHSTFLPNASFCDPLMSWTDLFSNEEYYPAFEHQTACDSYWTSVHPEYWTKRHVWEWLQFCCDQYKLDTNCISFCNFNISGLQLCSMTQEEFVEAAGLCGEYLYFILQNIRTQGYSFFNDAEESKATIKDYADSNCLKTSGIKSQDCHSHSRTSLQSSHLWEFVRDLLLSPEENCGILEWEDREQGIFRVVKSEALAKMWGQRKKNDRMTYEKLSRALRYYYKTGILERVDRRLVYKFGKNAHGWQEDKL
The note with it: protein: recombinant; tags: N-terminal GST; dsDNA, one strand shown. A digest of the protocol: as §1

The target in experiment [17] is T12, ETV3 (Homo sapiens, UniProt P41162-2 1-143).
T12 sequence: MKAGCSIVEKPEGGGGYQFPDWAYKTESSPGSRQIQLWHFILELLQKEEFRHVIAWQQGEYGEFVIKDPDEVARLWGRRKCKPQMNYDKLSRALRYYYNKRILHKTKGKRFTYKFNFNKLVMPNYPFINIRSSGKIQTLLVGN
The note with it: protein: recombinant; tags: N-terminal GST; dsDNA, one strand shown. Summed up: as §1

For experiment [18], the target named is ETV6 (Homo sapiens, UniProt P41212 1-452). The note with it: protein: recombinant; tags: N-terminal GST; dsDNA, one strand shown. Summed up: as §1
Sequence of ETV6 (P41212 whole entry): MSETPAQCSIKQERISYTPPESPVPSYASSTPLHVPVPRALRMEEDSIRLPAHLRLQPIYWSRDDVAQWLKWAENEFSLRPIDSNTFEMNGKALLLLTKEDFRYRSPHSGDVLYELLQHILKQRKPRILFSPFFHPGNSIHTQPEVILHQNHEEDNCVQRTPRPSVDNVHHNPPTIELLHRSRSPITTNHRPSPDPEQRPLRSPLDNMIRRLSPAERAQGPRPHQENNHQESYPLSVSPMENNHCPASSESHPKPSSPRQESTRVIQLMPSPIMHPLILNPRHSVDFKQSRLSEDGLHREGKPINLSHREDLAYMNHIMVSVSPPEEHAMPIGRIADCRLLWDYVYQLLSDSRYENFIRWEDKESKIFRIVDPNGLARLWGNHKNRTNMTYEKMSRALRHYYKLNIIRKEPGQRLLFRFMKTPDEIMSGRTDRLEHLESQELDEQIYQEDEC

Sequence of HSF1 (Q00613 whole entry): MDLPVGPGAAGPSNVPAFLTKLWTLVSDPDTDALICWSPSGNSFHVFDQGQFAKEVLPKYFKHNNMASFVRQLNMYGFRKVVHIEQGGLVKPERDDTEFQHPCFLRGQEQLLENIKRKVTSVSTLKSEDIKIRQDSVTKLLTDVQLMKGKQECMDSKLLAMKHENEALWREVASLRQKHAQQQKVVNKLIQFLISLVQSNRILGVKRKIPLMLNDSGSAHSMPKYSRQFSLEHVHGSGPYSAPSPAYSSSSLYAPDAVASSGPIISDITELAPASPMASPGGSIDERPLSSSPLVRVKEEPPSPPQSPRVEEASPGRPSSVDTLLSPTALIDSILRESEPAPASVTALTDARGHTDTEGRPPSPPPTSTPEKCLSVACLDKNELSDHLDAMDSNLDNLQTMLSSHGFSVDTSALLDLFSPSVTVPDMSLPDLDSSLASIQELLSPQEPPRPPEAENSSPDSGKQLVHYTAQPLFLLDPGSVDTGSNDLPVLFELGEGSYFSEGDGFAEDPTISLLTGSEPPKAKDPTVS
Sequence of ELF4 (Q99607 whole entry): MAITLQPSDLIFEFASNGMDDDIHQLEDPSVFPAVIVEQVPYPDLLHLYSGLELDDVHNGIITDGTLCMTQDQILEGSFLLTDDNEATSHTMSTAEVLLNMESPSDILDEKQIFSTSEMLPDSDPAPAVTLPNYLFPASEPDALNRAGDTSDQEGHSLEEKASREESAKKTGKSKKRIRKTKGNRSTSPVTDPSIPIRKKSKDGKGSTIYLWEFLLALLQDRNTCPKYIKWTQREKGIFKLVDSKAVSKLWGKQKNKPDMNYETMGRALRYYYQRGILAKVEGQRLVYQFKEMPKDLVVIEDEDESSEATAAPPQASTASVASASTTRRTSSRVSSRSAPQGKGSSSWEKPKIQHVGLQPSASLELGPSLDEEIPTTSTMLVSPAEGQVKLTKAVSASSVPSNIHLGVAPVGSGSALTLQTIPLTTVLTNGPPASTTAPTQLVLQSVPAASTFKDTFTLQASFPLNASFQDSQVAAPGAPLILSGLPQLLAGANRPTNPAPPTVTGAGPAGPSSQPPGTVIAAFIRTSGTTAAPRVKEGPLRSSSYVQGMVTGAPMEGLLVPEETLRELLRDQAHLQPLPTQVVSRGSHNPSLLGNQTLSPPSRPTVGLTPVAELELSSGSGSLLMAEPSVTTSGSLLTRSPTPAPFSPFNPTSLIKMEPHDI
Sequence of CRX (O43186 whole entry): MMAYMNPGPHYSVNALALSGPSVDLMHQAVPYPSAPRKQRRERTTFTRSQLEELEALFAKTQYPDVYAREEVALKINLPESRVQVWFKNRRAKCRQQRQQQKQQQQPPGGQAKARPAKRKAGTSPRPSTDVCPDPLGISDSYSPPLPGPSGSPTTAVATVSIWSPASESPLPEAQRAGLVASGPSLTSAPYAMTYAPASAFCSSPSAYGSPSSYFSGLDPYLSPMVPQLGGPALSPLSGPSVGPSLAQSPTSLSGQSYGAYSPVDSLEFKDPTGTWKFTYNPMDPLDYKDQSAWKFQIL
Sequence of ETV5 (P41161 whole entry): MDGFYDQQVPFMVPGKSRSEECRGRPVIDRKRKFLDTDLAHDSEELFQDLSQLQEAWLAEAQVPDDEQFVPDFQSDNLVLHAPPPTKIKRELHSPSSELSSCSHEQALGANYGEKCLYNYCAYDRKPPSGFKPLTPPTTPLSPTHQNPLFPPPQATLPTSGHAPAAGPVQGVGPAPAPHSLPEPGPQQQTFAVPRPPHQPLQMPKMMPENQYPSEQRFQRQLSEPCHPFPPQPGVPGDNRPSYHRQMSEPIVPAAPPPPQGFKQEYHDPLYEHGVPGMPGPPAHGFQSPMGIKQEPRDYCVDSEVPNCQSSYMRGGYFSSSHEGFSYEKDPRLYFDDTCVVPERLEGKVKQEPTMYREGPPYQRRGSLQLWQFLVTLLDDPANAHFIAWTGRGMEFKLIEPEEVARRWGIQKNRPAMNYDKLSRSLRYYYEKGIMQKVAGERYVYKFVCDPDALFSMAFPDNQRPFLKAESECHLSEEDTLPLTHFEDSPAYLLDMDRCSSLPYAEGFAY
Sequence of ETV1 (P50549 whole entry): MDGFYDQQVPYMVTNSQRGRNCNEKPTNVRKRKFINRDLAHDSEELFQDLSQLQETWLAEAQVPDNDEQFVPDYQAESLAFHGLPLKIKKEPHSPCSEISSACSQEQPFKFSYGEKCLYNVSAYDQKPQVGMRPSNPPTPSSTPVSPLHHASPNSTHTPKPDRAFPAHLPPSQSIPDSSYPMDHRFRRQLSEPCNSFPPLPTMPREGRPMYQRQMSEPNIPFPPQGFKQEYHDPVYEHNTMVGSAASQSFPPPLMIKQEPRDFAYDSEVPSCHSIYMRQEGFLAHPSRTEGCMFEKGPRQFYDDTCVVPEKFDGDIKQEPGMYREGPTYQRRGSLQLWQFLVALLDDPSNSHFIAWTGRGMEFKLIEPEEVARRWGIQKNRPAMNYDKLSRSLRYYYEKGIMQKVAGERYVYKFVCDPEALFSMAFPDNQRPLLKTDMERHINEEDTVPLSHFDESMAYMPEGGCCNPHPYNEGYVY

Regarding TATTAC, the binding signal in experiment [1] is 1.16 fold enrichment (6-mer frequency, TF over GST control); in experiment [2], 1.28 fold enrichment (6-mer frequency, TF over GST control); in experiment [3], 1.33 fold enrichment (6-mer frequency, TF over GST control); in experiment [4], 1.24 fold enrichment (6-mer frequency, TF over GST control); in [5], 1.2 fold enrichment (6-mer frequency, TF over GST control); in experiment [6], 1.31 fold enrichment (6-mer frequency, TF over GST control). The binding signal is 1.27 fold enrichment (6-mer frequency, TF over GST control) in experiment [7]; 1.16 fold enrichment (6-mer frequency, TF over GST control) in [8]; 1.79 fold enrichment (6-mer frequency, TF over GST control) in experiment [9]; 1.27 fold enrichment (6-mer frequency, TF over GST control) in [10]; 1.22 fold enrichment (6-mer frequency, TF over GST control) in [11]; 1.2 fold enrichment (6-mer frequency, TF over GST control) in experiment [12]. Besides, the binding signal in experiment [13] was 1.18 fold enrichment (6-mer frequency, TF over GST control); in [14], 1.23 fold enrichment (6-mer frequency, TF over GST control); in experiment [15], 1.16 fold enrichment (6-mer frequency, TF over GST control); in experiment [16], 1.16 fold enrichment (6-mer frequency, TF over GST control); in [17], 1.24 fold enrichment (6-mer frequency, TF over GST control); in experiment [18], 1.28 fold enrichment (6-mer frequency, TF over GST control).
